About 83,000 compounds went through this panel and 20% of them were active in at least one assay; those are over-represented in the sample as a whole.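 Step 1: grow cells in 96-well plates. Step 2: add test compound at a single concentration. Step 3: incubate 48 h. Step 4: record percent growth.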 Values without a mark were called inactive. Activity calls are given as the source filed them. Rule for the calls: active = growth percent below 10; inactive = the rest.

The assay relates to SNB-19 CNS. The experiment in a line: NCI-60 one-dose screen, 48 h (100 = growth as untreated, 0 = no growth, -100 = all killed). The settings on record: 10 µM unless noted.
As for `C[C@H]1[C@@H]2[C@H]3CC[C@@H]4[C@@]5(C)Cc6c([nH]c7ccccc67)C(C)(C)[C@@H]5CC[C@@]4(C)[C@]3(C)CC[C@]23CO[C@]1(C)[C@@H](C(=O)/C=C/c1ccccn1)C3`, the growth was 85.6%.
Next, `CCCC1CCCCN1C(=O)OCC(C)C` (configuration not stated): 102%.
Next, `N#CC1C(=N)Cc2ccccc2-c2ccccc21` (configuration not stated): 64.1%.
Next, `Cc1cc(C)nc(NC(N)=NCCc2ccccc2)n1`: 46.8%; `N=c1c(S(=O)(=O)c2ccccc2)cc2c(=O)n3ccccc3nc2n1C1CCCC1`: 90.3%.
Regarding `CCOc1ccc(NC(=O)c2ccccc2-c2ccccc2C(=O)O)cc1`, the growth is 98.8%.
For the compound `CCCCC[C@H]1C/C=C2/C(=O)C=C[C@@H]2C/C=C\CCCC(=O)O[C@@H](CCCCC)C/C=C2/C(=O)C=C[C@@H]2C/C=C\CCCC(=O)O1`, the growth was -83.4% (active).
Regarding `CC(C)=CCC/C(C)=C/CC/C(C)=C/CC/C(C)=C/CSC[C@H](NC(=O)CCCCCN1CCN(C)CC1)C(=O)NC1CCCCC1`, the growth is 85.6%.
Consider `O=C(/C=C/c1ccc2ccccc2c1)Nc1ncc(Cc2ccccc2)s1`, for which the growth is 69.5%.
Consider `C=C(C)[C@@H]1CC[C@]2(C(=O)O)CC[C@]3(C)[C@H](CC[C@@H]4[C@@]5(C)C/C(=C/c6ccc(OC)cc6)C(=O)C(C)(C)[C@@H]5CC[C@]43C)[C@@H]12`, for which the growth was 32.3%.
In the case of `COc1ccc2c(c1)c(-c1nc(-c3cn(C)c4ncccc34)cs1)cn2CCCN1CCCCC1` it was 55.2%; in that of `C#CCC(C)(O)/C=C/C1=C(C)CCCC1(C)C` (configuration not stated), 95.8%; in that of `C=C(C)[C@@H]1CC[C@]2(C=NCCCNCCCCNCCCN)CC[C@]3(C)[C@H](CC[C@@H]4[C@@]5(C)CCCNC(C)(C)[C@@H]5CC[C@]43C)[C@@H]12`, 88.3%.
In the case of `Nc1ccc(Br)cn1` it was 107%; in that of `COc1cccc(-c2nn(-c3ccccc3)cc2-c2ccnc(NCCNS(=O)(=O)c3ccc(Cl)cc3)c2)c1`, 46%; in that of `COc1ccc(C2CC(=O)c3c(nc4ccc(Cl)cc4c3N)C2)cc1` (configuration not stated), 103%.
Next, `COc1cc2c(cc1-c1c(C)noc1C)ncc1nc(C3CCC(F)(F)CC3)n([C@@H](C)COC(F)F)c12`: 53.4%.
`CC1(n2nnnc2N2CCCN(c3ncccc3N)CC2)CCC1`: the growth is 98.6%.
Take `O=C(O[C@@H]1Cc2c(O)cc(O)cc2O[C@@H]1c1cc(O)c(O)c(O)c1)c1cc(O)c2c(c1)OCO2`: the growth was 104%.
Take `COc1cc(-c2nc(-c3ccccc3)c(-c3ccccc3)[nH]2)cc(OC)c1O`: the growth was 20.1%.
In the case of `C=C(C)[C@@H]1CC[C@]2(C(=O)O)CC[C@]3(C)[C@H](CC[C@@H]4[C@@]5(C)C/C(=C/c6cccc(I)c6)C(=O)C(C)(C)[C@@H]5CC[C@]43C)[C@@H]12` it was 38%; in that of `NC1=NN=C2N(N)C(=O)c3cnn(-c4ccccc4)c3N2c2nc(-c3ccccc3)cc(-c3ccccc3)c21`, 93.5%; in that of `CCSc1ncnc2c1ncn2C1OC(CO)C(O)C1O` (configuration not stated), 34.1%.
In the case of `COc1ccc(-c2nc3ccccn3c2-c2nc3ccc(Cl)cc3[nH]2)cc1` it was 96.2%; in that of `CC(=O)OC[C@]12CC[C@@H](/C(C)=N/O)[C@@H]1[C@H]1CC[C@@H]3[C@@]4(C)CCCNC(C)(C)[C@@H]4CC[C@@]3(C)[C@]1(C)CC2`, 83.1%; in that of `OCC12CCCC(CO)(COC1)C2O` (configuration not stated), 116%.
In the case of `Cc1ccc(N(CC(=O)Nc2ccc(S(=O)(=O)N3CCC(N4CCCC4)CC3)cc2)S(=O)(=O)c2ccc(Cl)cc2)cc1` it was 40.6%; in that of `CC[C@]12C=CCN3CC[C@@]4(c5cc([C@H]6CCC(=O)N6)c(OC)cc5N(C)[C@H]4[C@@](O)(C(=O)OC)[C@@H]1OC(C)=O)[C@@H]32`, 105% [2.5 µM]; in that of `Brc1ccc(Cn2nnnc2-c2ccn(-c3ccccc3)n2)cc1`, 78.9%.
In the case of `COC(=O)c1cc(=O)nc(N/N=C/c2ccc(C)cc2)s1`, the growth is 109%.
Consider `Cc1ccc2oc(=O)cc(-c3sc(N4CCCCC4)nc3-c3ccccc3)c2c1`, for which the growth is 95.3%.
Next, `CC1(C)CC[C@]2(C(=O)Nc3ccccn3)CC[C@]3(C)C(=CC[C@@H]4[C@@]5(C)C/C(=C/c6ccncc6)C(=O)C(C)(C)[C@@H]5CC[C@]43C)[C@@H]2C1`: 58.4%.

For the origin of these results see PubChem BioAssay (NCI).
